Test [1] deals with Gonadotropin-releasing hormone receptor (Homo sapiens) (UniProt P30968). The test is described as follows: Human gonadotropin-releasing hormone receptor (GnRHR) small molecule agonists, calcium flux assay in GnRHR-HEK293 cells (AID 1920063). Note: nearly all actives have a fitted effect of over 35% in size. Summed up: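 Calcium-dye fluorescence, Ex/Em=480/540, recorded every 1 sec over 3 min after compound addition to GnRHR-HEK293 cells. Cells had been seeded 18 hours earlier and dye-loaded for 1 hour at 37 C. Fifteen concentrations, triplicates.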
For orientation: Calcium flux is commonly read through the fluorescence of an indicator in the cells.

The target in test [2] is KiSS-1 receptor (Homo sapiens) (UniProt Q969F8). The test is described as follows: Human kisspeptin (KISS1R) small molecule agonists, calcium flux assay in KISS1R-HEK293 cells (AID 1920064; active = well fitted activation curve with a large enough effect in the repeat runs). Put shortly: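 Calcium flux read-out: kinetic fluorescence at Ex/Em=480/540, 1 s intervals over 3 min, after pin-tool compound addition to dye-loaded KISS1R-HEK293 cells. Fifteen concentrations, triplicates.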

Test [3] is described as follows: G protein-coupled receptor (GPCR) small molecule agonists, calcium flux assay: HEK293 wild type cell line counter screen (AID 1920065). Summed up:
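Agonist mode; 18 h seeding at 37 C, 1 h dye load at 37 C; compounds pinned from DMSO, ATP as positive control; kinetic fluorescence 480/540 nm, 3 min, 1 s reads; 15 concentrations, triplicate.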

The nature of test [4]: p53 small molecule agonists, cell-based qHTS assay with human liver microsomes (AID 1963577). Put shortly:
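Cells carrying a p53-responsive bla reporter were rested 5 h (37 C, 5% CO2) before compound transfer. Human liver microsomes plus NADPH, 0.5 mg/mL final apiece, supplied metabolism during the 16 h 37 C exposure.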
On the technique in general: In qHTS, concentration-response curves come from the screen itself.

Test [5] is described as follows: p53 small molecule agonists, cell-based qHTS assay with rat liver microsomes (AID 1963578). Put shortly: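 Fluorescence from a beta-lactamase reporter under a p53 response element was measured after cells had been incubated 16 h at 37 C with test compound and rat liver microsomes plus NADPH (0.5 mg/mL final each).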
A short description of test [6]: p53 small molecule agonists, cell-based qHTS assay with human liver microsomes: qHTS cell viability counter screen (AID 1963579). Note: nearly all actives have a fitted effect of over 45% in size. Put shortly:
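Seed p53RE-bla cells at 4,000 per well; incubate 5 h at 37 C; add compound, human liver microsomes and NADPH; incubate 16 h at 37 C; add CellTiter-Glo; after 30 min at room temperature, read luminescence.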

Test [7] is described as follows: p53 small molecule agonists, cell-based qHTS assay with rat liver microsomes: qHTS cell viability counter screen (AID 1963580). Note: nearly all actives have a fitted effect of over 45% in size. Summed up:
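Cytotoxicity counter screen: intracellular ATP read by CellTiter-Glo luminescence in the p53 reporter wells. HCT-116 p53RE-bla cells were treated for 16 h at 37 C alongside rat liver microsomes and NADPH, each 0.5 mg/mL final.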

Test [8] can be described thus: p53 small molecule agonists, cell-based qHTS assay: qHTS cell viability counter screen (AID 1963581). Note: nearly all actives have a fitted effect of over 45% in size. Note: potency is the fitted concentration of half-maximal effect. Summed up:
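Cytotoxicity read-out: ATP-based luminescence (CellTiter-Glo, 30 min RT) measured in the same wells as the p53 reporter assay, HCT-116 p53RE-bla cells, 16 h compound exposure at 37 C.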

Test [9] can be described thus: p53 small molecule agonists, cell-based qHTS assay (AID 1963582; active = well fitted activation curve with a large enough effect in the signal ratio in the repeat runs, not every such curve was filed as active; the % refers to the signal ratio). Put shortly:
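Fluorescence intensity read-out of a beta-lactamase reporter under a p53 response element. Cells were exposed to DMSO-dissolved compounds for 16 h at 37 C, then developed with FRET substrate for 2 h at RT.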

Test [10] deals with 5-hydroxytryptamine receptor 2A (Homo sapiens) (UniProt P28223). The test is described as follows: 5-hydroxytryptamine receptor 2A (HTR2A) small molecule agonists, cell-based qHTS assay (AID 1963587). Note: nearly all actives have a fitted effect of over 30% in size. Put shortly:
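Kinetic calcium-flux fluorescence (2 min, 1 sec intervals) after compound addition in agonist mode. HTR2A-CHO cells were cultured 18 h, then dye-loaded 1 h at 37 C.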

Test [11] has as its target Muscarinic acetylcholine receptor M1 (Homo sapiens) (UniProt P11229). The test is described as follows: Cholinergic receptor muscarinic 1 (CHRM1) small molecule antagonists, cell-based qHTS assay (AID 1963588). Note: nearly all actives have a fitted effect of over 40% in size. Summed up: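 Compounds were tested at 15 concentrations in three independent runs. Dye-loaded CHRM1-CHO cells were exposed 5 min at room temperature before stimulation by acetylcholine added at 50nM. Intracellular calcium was read kinetically on FDSS for 3 min.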

Test [12] has the same target. The test is described as follows: Cholinergic receptor muscarinic 1 (CHRM1) small molecule agonists, cell-based qHTS assay (AID 1963589). Note: nearly all actives have a fitted effect of over 35% in size. Put shortly:
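Calcium flux read-out: kinetic fluorescence at 1 sec intervals after pin-tool compound addition to dye-loaded CHRM1-CHO cells (human M1). Agonist mode; 15 concentrations tested in triplicate independent runs.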

Test [13] in a line: cAMP Responsive Elements (CRE) small molecule agonists, cell-based qHTS assay (AID 1963590). Summed up: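 Beta-lactamase reporter readout: LiveBLAzer B/G FRET substrate, 2 h at room temperature, added after 3 h compound treatment of CRE-bla HEK 293T cells at 37 C/5% CO2.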
Test [14] can be described thus: cAMP Responsive Elements (CRE) small molecule antagonists, cell-based qHTS assay (AID 1963591; active = well fitted inhibition curve with a large enough effect in the signal ratio in the repeat runs, not every such curve was filed as active; the % refers to the signal ratio). Summed up:
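HEK293T CRE-bla; 18 h preincubation; compound pin-transfer; NKH477 0.25 uM final, 3 h, 37 C; LiveBLAzer FRET substrate 2 h RT.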

The target of test [15] is Beta-2 adrenergic receptor (Homo sapiens) (UniProt P07550). Description: Adrenergic beta2 receptor (ADRB2) small molecule antagonists, cell-based qHTS assay (AID 1963592). Note: series mostly up to about 92 µM; nearly all actives have a fitted effect of over 50% in size. Summed up:
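Assay format: CHO-ADRB2 cells, 18-20hr seeding at 37C/5% CO2, then compound plus 1nM isoproterenol agonist mix for 0.5hr RT. Homogeneous time-resolved fluorescence cAMP detection after 1hr, expressed as 665/615 nm ratio.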

Test [16] has as its target D(2) dopamine receptor (Homo sapiens) (UniProt P14416). The test is described as follows: Dopamine D2 receptor (DRD2) small molecule agonists, cell-based qHTS assay (AID 1963594). Note: nearly all actives have a fitted effect of over 35% in size. Put shortly:
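cAMP accumulation in DRD2-HEK293 cells measured by HTRF after 1 h detection; compounds added 10 min before NKH477 (200nM […]) forskolin-analogue stimulation, 30 min at room temperature, with Ro20-1724 present at 0.1 mM final.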

Test [17] has the same target. The test is described as follows: Dopamine D2 receptor (DRD2) small molecule antagonists, cell-based qHTS assay (AID 1963595; active = well fitted inhibition curve with a large enough effect in the signal ratio in the repeat runs, with a control signal flat; the % refers to the signal ratio). Put shortly:
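Human DRD2 antagonist qHTS measuring cAMP by HTRF. The cells are exposed to compound for 10 min, then to NKH477 (200 nM) and quinpirole (12 nM) for 30 min at RT, with Ro20-1724 (0.1 mM) present throughout.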

A short description of test [18]: Nuclear factor erythroid 2-related factor 2/antioxidant responsive element (Nrf2/ARE) small molecule agonists: luciferase reporter gene qHTS assay in human keratinocytes (AID 1919969). Note: nearly all actives have a fitted effect of over 35% in size.
In test [19] the target is 5-hydroxytryptamine receptor 2A (Homo sapiens) (UniProt P28223). The test is described as follows: 5-hydroxytryptamine receptor 2A (HTR2A) small molecule antagonists, cell-based qHTS assay (AID 1963586). Note: nearly all actives have a fitted effect of over 45% in size. Summed up: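 CHO cells stably expressing human HTR2A were plated for 18 h at 37 C, then loaded with calcium dye for 1 h. Compounds were preincubated 5 min at room temperature before DOI (4 nM solution) was added. Kinetic fluorescence was read for 3 min.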

The target in test [20] is Beta-2 adrenergic receptor (Homo sapiens) (UniProt P07550). Description: Adrenergic beta2 receptor (ADRB2) small molecule agonists, cell-based qHTS assay (AID 1963593).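 Note: CHO cells stably overexpressing human ADRB2.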 Summed up: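 CHO cells stably over-expressing ADRB2 were plated overnight at 37C, then dosed with compounds plus a stimulation mix containing 100uM IBMX and 25uM Ro-20-1724 for 0.5hr at room temperature. cAMP was measured by HTRF competition, 1hr.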

Records with an inconclusive call do not appear. A structure can be active in one record and inactive in another. Activity calls are given as the source filed them. Unless noted, calls come from the whole dose curve.

Gonadotropin-releasing hormone receptor (Homo sapiens), sequence (P30968 whole entry, looked up): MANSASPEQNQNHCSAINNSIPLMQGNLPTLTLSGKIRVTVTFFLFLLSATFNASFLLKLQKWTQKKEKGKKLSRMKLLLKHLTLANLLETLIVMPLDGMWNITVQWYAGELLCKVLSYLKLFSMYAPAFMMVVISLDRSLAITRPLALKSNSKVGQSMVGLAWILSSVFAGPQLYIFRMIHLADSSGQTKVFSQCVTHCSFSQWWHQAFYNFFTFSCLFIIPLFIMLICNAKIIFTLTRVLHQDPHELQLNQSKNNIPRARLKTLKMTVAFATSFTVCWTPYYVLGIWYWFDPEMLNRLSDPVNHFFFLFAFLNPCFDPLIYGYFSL
Muscarinic acetylcholine receptor M1 (Homo sapiens), sequence (P11229 whole entry, looked up): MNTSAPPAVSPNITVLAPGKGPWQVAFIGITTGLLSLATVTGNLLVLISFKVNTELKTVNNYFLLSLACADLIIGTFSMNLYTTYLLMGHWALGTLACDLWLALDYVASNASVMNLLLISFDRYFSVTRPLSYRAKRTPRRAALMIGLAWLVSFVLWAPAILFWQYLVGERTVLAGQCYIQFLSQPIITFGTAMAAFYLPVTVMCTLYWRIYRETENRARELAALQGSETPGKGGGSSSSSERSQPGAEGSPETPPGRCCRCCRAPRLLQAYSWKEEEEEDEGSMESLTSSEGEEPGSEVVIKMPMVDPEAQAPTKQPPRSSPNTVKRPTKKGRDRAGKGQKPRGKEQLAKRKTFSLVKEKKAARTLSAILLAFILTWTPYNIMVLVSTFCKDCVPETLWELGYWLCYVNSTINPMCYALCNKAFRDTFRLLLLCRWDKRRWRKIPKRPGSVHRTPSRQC
KiSS-1 receptor (Homo sapiens), sequence (Q969F8 whole entry, looked up): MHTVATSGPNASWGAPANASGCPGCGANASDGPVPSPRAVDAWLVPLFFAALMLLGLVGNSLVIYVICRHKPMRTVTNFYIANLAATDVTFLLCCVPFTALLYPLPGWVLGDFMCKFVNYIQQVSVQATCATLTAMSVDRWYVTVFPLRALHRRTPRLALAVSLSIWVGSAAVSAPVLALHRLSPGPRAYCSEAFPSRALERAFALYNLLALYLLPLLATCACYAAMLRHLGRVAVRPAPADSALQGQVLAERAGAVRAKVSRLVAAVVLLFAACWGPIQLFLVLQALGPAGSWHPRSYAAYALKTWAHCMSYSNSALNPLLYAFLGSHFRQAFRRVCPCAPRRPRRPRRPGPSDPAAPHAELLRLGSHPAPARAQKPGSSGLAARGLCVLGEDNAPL
Beta-2 adrenergic receptor (Homo sapiens), sequence (P07550 whole entry, looked up): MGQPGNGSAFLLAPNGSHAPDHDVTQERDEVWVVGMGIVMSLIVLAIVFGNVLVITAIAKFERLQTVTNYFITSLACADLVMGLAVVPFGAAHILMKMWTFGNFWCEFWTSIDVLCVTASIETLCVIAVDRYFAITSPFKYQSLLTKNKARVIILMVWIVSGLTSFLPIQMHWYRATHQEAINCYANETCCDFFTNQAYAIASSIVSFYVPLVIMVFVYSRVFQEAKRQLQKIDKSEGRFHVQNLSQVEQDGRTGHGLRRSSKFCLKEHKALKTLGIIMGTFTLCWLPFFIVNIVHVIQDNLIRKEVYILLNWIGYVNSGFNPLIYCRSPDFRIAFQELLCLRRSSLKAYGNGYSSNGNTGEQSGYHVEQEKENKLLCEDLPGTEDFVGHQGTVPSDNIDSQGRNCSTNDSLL
D(2) dopamine receptor (Homo sapiens), sequence (P14416 whole entry, looked up): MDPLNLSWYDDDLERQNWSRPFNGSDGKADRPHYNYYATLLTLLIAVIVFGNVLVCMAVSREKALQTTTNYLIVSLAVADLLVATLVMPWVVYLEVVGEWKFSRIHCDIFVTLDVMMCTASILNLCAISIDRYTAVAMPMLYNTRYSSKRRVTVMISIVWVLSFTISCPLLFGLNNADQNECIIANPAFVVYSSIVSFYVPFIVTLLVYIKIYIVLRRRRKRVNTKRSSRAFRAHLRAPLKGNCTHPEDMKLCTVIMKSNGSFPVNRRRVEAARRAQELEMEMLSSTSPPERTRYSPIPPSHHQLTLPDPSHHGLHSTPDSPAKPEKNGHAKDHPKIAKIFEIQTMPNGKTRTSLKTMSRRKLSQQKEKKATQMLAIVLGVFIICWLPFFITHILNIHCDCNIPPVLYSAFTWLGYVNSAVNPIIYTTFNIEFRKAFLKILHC
5-hydroxytryptamine receptor 2A (Homo sapiens), sequence (P28223 whole entry, looked up): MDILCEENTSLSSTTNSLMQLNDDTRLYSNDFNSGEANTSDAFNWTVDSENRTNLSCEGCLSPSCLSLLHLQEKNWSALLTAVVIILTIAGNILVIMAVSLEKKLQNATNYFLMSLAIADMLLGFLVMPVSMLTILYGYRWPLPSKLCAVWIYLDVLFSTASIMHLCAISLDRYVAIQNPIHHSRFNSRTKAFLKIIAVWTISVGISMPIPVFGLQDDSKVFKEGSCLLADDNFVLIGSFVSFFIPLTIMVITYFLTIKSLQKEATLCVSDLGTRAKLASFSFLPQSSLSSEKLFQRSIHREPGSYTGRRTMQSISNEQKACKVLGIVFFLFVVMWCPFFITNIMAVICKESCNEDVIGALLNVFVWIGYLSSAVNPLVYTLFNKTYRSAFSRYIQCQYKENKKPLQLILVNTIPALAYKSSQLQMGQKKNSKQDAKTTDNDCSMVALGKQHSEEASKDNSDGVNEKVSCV

In the case of `CCOC(=O)CCC(C)=O`, the Potency entry in [1], in test [2], in [3], in test [4], in test [5] and in test [6] was “inactive” each time. In addition, the Potency entry in [7], in [8], in test [9], in test [10], in test [11] and in test [12] was “inactive” in each case. Also, the Potency entry in test [13], in test [14], in test [15], in test [16] and in test [17] was “inactive” throughout.
On to `CC(CC=O)CC(C)(C)C` (stereo unspecified), for which the Potency result in test [18], in test [1], in test [3], in [4], in [5] and in test [6] was “inactive” throughout. Moreover, the Potency result in test [7], in test [8], in test [9], in test [19], in test [10] and in test [11] was “inactive” throughout. In addition, the Potency result in test [12], in test [13], in [14], in test [15], in test [20] and in test [16] was “inactive” each time. In addition, the Potency entry in [17] was “inactive”.
On to `O=C(O)[C@H](O)[C@@H](O)[C@H](O[C@@H]1O[C@H](CO)[C@H](O)[C@H](O)[C@H]1O)[C@H](O)CO`, for which the Potency result in [18], in test [1], in test [3], in test [4], in test [5] and in test [6] was “inactive” in each case. Besides, the Potency result in test [7], in test [8], in [9], in test [10], in test [11] and in [12] was “inactive” each time. The Potency entry in [13], in test [14], in [15], in [20] and in [16] was “inactive” in each case.
As for `CC1=CC(=O)NS(=O)(=O)O1`, the Potency entry in [1], in test [2], in test [3], in test [6], in [7] and in test [19] was “inactive” throughout. In addition, the Potency result in test [10], in test [11], in [13], in [14], in test [15] and in test [20] was “inactive” in each case. Moreover, the Potency entry in [16] and in test [17] was “inactive” throughout. Further, the Potency in test [8] was 23 µM (active) and inactive.
Take `CCO/C([O-])=N/c1c[n+](N2CCOCC2)no1`: the Potency result in [1], in test [2], in test [3], in test [4], in test [5] and in test [6] was “inactive” each time. The Potency entry in [7], in test [9], in [19], in test [10], in test [11] and in test [12] was “inactive” each time. The Potency entry in test [13], in [14], in test [15], in test [20], in test [16] and in test [17] was “inactive” in each case.
Turning to `CCCN[C@H]1CCc2nc(N)sc2C1`, the Potency result in test [1], in [2], in test [3], in test [4], in [5] and in [6] was “inactive” throughout. Also, the Potency result in test [7], in [8], in [9], in test [19], in test [11] and in [12] was “inactive” each time. The Potency entry in [13], in [14], in test [15], in test [20] and in [17] was “inactive” each time.
With `CC(=O)c1cccc([N+](=O)[O-])c1`, the Potency entry in test [18], in test [1], in test [3], in test [4], in test [5] and in test [6] was “inactive” each time. For the same compound, the Potency entry in test [7], in [8], in test [9], in [19], in [10] and in test [11] was “inactive” in each case. For the same compound, the Potency entry in test [12], in test [13], in [14], in test [20], in test [16] and in test [17] was “inactive” in each case.

For the origin of these results see PubChem BioAssay (Tox21).
